# PubChem BioAssay
# “And” between values parts separate entries of the source, which are not always exact repeats. Equal entries are not always repeated. The source made the active and inactive calls.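 How the source made its calls, unless noted: active means thallium flux through the channel raised or lowered by more than 3 SD from vehicle-only wells, actives on both sides; inactive means the rest.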
# Columns and labels:
# [1] = blockers of polyQ-driven CASP3 activation – cell-based (AID 1583); conditions: polyglutamine-induced caspase-3 activation, cell assay; stronger effect = higher value;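 tested at 10 µM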
# [2] = yeast 75Q aggregation reduction – 75Q-TubU reporter (AID 1593); conditions: Yeast 75Q polyglutamine aggregation reporter
# [3] = blockers of cytochrome c efflux from mitochondria – biochemical, purified mitochondria (AID 1603); conditions: stronger effect = lower value;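 further: mouse liver mitochondria challenged with calcium chloride; signal normalized to the plate average as 100%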
# [4] = polyglutamine aggregate formation blockers (AID 1604); conditions: polyglutamine-induced protein aggregation inhibition assay; stronger effect = higher value; tested at 2.5 µM
# [5] = glutamate transport activators, MN-1 cells, MN-1 cell line (AID 1612); conditions: MN-1 motor neuron cells, stronger effect = higher value;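 further: tested at 1 µM final; 0% = mean of DMSO vehicle wells on each plate; positive means more glutamate uptake than control and negative means less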
# [6] = growth inhibition, single agent or in combination, cell-based, chromothripsis tumors, cisplatin or BGB combos (AID 1671449; in the data active means inhibition above about 80%;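 further: cells exposed for 96 hours; 0% = vehicle DMSO and 100% = killing by high DMSO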); conditions: LFS_MB_P medulloblastoma cells
# [7] = growth inhibition, single agent and combos, cell-based, chromothripsis tumors, cisplatin or BGB combos (AID 1671450; in the data active means inhibition above about 80%;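 further: cells exposed to compound for four days; 0% = vehicle DMSO and 100% = cell killing by high DMSO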); conditions: HDN33 neuroblastoma cells, stronger effect = higher value
# [8] = growth inhibition, single agents and combos, HTB85, cell-based, BGB or cisplatin IC20 combos, synergistic combos for chromothripsis tumors (AID 1671453; in the data active means inhibition above about 80%;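 further: cells exposed for 96 hours before readout; 0% = vehicle DMSO and 100% = high DMSO killing control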); conditions: HTB85 osteosarcoma cells, drug combinations, stronger effect = higher value
# F380Y/beta4 = assay: BK channel mutant inhibitors and activators – cell-based, U2OS BacMam, thallium flux, beta subunits, selectivity assay, profiling panel (AID 1259406); conditions: U2OS BacMam BK variants, at 30 µM;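 further: initial slope of Thallos dye fluorescence rise after thallium is added; log ratio against the mean of 0.3% DMSO vehicle wells on the same plate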
# [9] = target: Calcium-activated potassium channel subunit alpha-1 (Homo sapiens) + Leucine-rich repeat-containing protein 26 (Homo sapiens) (UniProt Q12791+Q2I0M4); assay: as above; conditions: U2OS BacMam BK variants, F380Y/Slo1WT/gamma1, at 30 µM
# Calcium-activated potassium channel subunit alpha-1 (Homo sapiens) + Leucine-rich repeat-containing protein 26 (Homo sapiens), sequence (Q2I0M4 whole entry, looked up, one chain of several): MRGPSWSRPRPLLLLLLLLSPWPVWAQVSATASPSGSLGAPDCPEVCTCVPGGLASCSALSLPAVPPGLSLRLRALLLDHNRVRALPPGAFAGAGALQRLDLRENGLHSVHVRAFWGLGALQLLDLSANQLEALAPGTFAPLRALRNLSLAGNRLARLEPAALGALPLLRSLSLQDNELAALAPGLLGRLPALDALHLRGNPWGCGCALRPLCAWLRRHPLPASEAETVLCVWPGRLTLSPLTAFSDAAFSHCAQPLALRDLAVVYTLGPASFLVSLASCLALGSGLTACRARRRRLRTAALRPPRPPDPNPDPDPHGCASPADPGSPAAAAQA
# R275C = assay: as above; conditions: U2OS BacMam BK variants, at 30 µM
# R275C/beta1 = assay: as above; conditions: U2OS BacMam BK variants, at 30 µM
# R275C/beta2Delta = assay: as above; conditions: U2OS BacMam BK variants, at 30 µM
# R275C/beta4 = assay: as above; conditions: U2OS BacMam BK variants, at 30 µM
# R275C/Slo1WT/beta2 = assay: as above; conditions: U2OS BacMam BK variants, at 30 µM
# [10] = signal quenchers or enhancers, Cy5 substrate/SSB – biochemical, NIH Clinical Collection, E. coli SSB, artefact control for HCV NS3 helicase inhibitor project (AID 743268; call rule not given here); conditions: Cy5-oligo bound E. coli SSB, fluorescence interference
# [11] = system: Hepatitis C virus NS3 helicase; assay: blockers of NS3h binding to DNA – biochemical, fluorescence polarization, NIH Clinical Collection, primary screen (AID 743270; call rule not given here); conditions: NS3 helicase binding to Cy5-dT15 DNA, stronger effect = higher value, concentration not given here
# [12] = target: Single-stranded DNA-binding protein (Escherichia coli (strain K12)) (UniProt P0AGE0); assay: SSB-ssDNA binding inhibitors – biochemical, fluorescence polarization, NIH Clinical Collection, counter-screen for HCV NS3 helicase inhibitor project (AID 743271; in the data active means inhibition above about 28%); conditions: E. coli SSB-DNA binding, stronger effect = higher value, concentration not given here
# [13] = compounds distorting NS3 helicase fluorescence signal – biochemical, NIH Clinical Collection, artefact control for HCV NS3 helicase inhibitor project (AID 743272; call rule not given here;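 further: HCV NS3 helicase with a Cy5 labelled single stranded DNA probe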); conditions: fluorescence interference counterscreen, HCV NS3 helicase assay; stronger effect = lower value
smiles,measurement,setting,value
Nc1nc2c(ncn2COCCO)c(=O)[nH]1,inhibition,[1],6.39%
same,score,[2],1.1
same,cytochrome c release ratio,[3],1.05
same,inhibition of aggregation,[4],51.5%
same,glutamate uptake change,[5],13.5%
same,inhibition,"[6]; at 0.5 µM, stronger effect = higher value",-27.5% (inactive) and -23.8% (inactive)
same,inhibition,"[6]; measured here: combination with BGB IC20, at 0.005 µM",-0.211% and -20%
same,inhibition,"[6]; measured here: combination with BGB IC40, at 0.005 µM",-37.2% and -37.3%
same,inhibition,"[6]; measured here: combination with BGB IC40, at 0.05 µM",-22.3% and -50.5%
same,inhibition,"[6]; measured here: combination with cisplatin, at 0.5 µM, stronger effect = higher value",-35.1% and -39.9%
same,inhibition,"[6]; measured here: combination with cisplatin, at 5 µM, stronger effect = higher value",-19.1% and -38.4%
same,inhibition,"[7]; BGB combo, at 5 µM",-39.6% and -25.3%
same,inhibition,[7]; at 0.5 µM,-44.3% (inactive) and -13.8% (inactive)
same,inhibition,"[7]; cisplatin combo, at 5 µM",-30.4% and 3.02%
same,inhibition,"[7]; measured here: with BGB IC20 combination, at 0.5 µM",-44% and -16%
same,inhibition,"[7]; measured here: with cisplatin IC20 combination, at 0.5 µM",-44.9% and -2.15%
same,inhibition,"[7]; single agent, at 5 µM",-49.5% and 10.3%
same,inhibition,[8]; at 0.5 µM,-30.1% (inactive) and -6.85% (inactive)
same,inhibition,"[8]; measured here: with BGB IC20, at 0.5 µM",-40.8% and -11.5%
same,inhibition,"[8]; measured here: with BGB IC20, at 5 µM",-33.7% and -9.07%
same,inhibition,"[8]; measured here: with cisplatin IC20, at 0.5 µM",-27.1% and -11.3%
same,inhibition,"[8]; measured here: with cisplatin IC20, at 5 µM",-43.1% and -41.4%
same,inhibition,"[8]; single agent, at 5 µM",-42.6% and 2.37%
same,log fold change Tl+ flux,F380Y/beta4,-0.0606 (inactive)
same,log fold change Tl+ flux,[9],-0.0276 (inactive)
same,log fold change Tl+ flux,R275C,-0.024 (inactive)
same,log fold change Tl+ flux,R275C/beta1,-0.0244 (inactive)
same,log fold change Tl+ flux,R275C/beta2Delta,-0.00892 (inactive)
same,log fold change Tl+ flux,R275C/beta4,0.0324 (inactive)
same,log fold change Tl+ flux,R275C/Slo1WT/beta2,0.0456 (inactive)
O=C1CCC(N2C(=O)c3ccccc3C2=O)C(=O)N1 (stereo unspecified),inhibition,[1],8.81%
same,score,[2],1.27
same,cytochrome c release ratio,[3],1.09
same,inhibition of aggregation,[4],81%
same,glutamate uptake change,[5],-12.1%
same,fluorescence ratio,[10],1.04 (inactive)
same,inhibition,[11],-1.36% (inactive)
same,inhibition,[12],-1.24% (inactive)
same,fluorescence ratio,[13],0.99 (inactive)
same,log fold change Tl+ flux,F380Y/beta4,0.0329 (inactive)
same,log fold change Tl+ flux,[9],-0.00962 (inactive)
same,log fold change Tl+ flux,R275C,0.0291 (inactive)
same,log fold change Tl+ flux,R275C/beta1,-0.0697 (inactive)
same,log fold change Tl+ flux,R275C/beta2Delta,0.0347 (inactive)
same,log fold change Tl+ flux,R275C/beta4,-0.108 (inactive)
same,log fold change Tl+ flux,R275C/Slo1WT/beta2,-0.0685 (inactive)
